In PubChem BioAssay (Tox21):
Results filed as inconclusive are left out. Active and inactive are the calls of the source. Unless noted, the call rests on the fitted dose curve; in most records, active means well fitted curve in the direction sought with a large enough effect in the repeat runs; inconclusive means weak or mixed curves; inactive means no such curve, though single readings can be large; an effect the other way counts as inactive or inconclusive.

How the values were obtained:
[1] = qHTS assay to identify small molecule antagonists of the estrogen receptor beta (ER-beta) signaling pathway - cell viability counter screen (AID 1259382);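 further: HEK293T cells carrying ER-beta-UAS-bla reporter stimulated with estradiol; series mostly up to about 92 µM; nearly all actives have a fitted effect of over 55% in size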
Summary of the method: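 ER-beta-UAS-bla HEK293T cells (2,000/well, 2% charcoal-stripped FBS) were pre-incubated 6 hr at 37C, then given compound plus 1nM final 17-beta-estradiol for 16 hr. Viability was read in the same wells by CellTiter-Glo luminescence after 30 min at room temperature.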

[2] = molecular target: Estrogen receptor (Homo sapiens) (UniProt P03372); test: qHTS assay to identify small molecule agonists of the estrogen receptor alpha (ER-alpha) signaling pathway in the presence of an antagonist (AID 1259383; calls by dose curve; further: top concentration of the series differs between compounds; nearly all actives have a fitted effect of over 15% in size)
Summary of the method: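 VM7Luc4E2 cells (endogenous full-length ER-alpha, 4×ERE-luciferase) were precultured 5 days in phenol red-free medium with 10% charcoal-stripped FBS, given 10.0nM ICI-182,780 (final), then treated with compounds at 15 concentrations for 22hr at 37C; luminescence read with ONE-Glo.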

[3] = qHTS assay to identify small molecule agonists or antagonists of the thyroid stimulating hormone receptor (TSHR) signaling pathway - wild type cell line counter screen (AID 1259384; calls by dose curve)
Summary of the method: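 Wild-type HEK293 cells were plated 18 h at 37 C/5% CO2, pin-dosed with compound plus Ro20-1724 medium, held 30 min at room temperature, then given cAMP-d2 and anti-cAMP-cryptate; fluorescence was read after 1 h. Fifteen concentrations, triplicate.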

[4] = molecular target: Thyrotropin receptor (Homo sapiens) (UniProt P16473); test: qHTS assay to identify small molecule antagonists of the thyroid stimulating hormone receptor (TSHR) signaling pathway (AID 1259385; calls by dose curve; further: nearly all actives have a fitted effect of over 20% in size)
Summary of the method: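 TSHR-HEK293 cells were plated and held 18 h at 37C/5% CO2, then given compound plus Ro20-1724 and stimulated with TSH at 1.5 ng/mL final. After 30 min at room temperature, cAMP was detected with cAMP-d2/anti-cAMP-cryptate (1 h) by fluorescence.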

[5] = qHTS assay to identify small molecule agonists of the estrogen receptor alpha (ER-alpha) signaling pathway in the presence of an antagonist - cell viability counter screen (AID 1259386);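 further: series mostly up to about 92 µM; cells exposed to compounds for 22 h at 37 °C before the viability read; nearly all actives have a fitted effect of over 30% in size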
Summary of the method: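 VM7Luc4E2 cells (endogenous full-length ER-alpha, 4×ERE-luciferase) were held 5 days in phenol red-free medium with 10% charcoal-stripped FBS, plated, then given 10.0nM ICI-182,780 and compounds at 15 concentrations for 22hr at 37C; viability read by CellTiter-Fluor fluorescence.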

[6] = molecular target: Progesterone receptor (Homo sapiens) (UniProt P06401); test: qHTS assay to identify small molecule antagonists of the progesterone receptor (PR) signaling pathway (AID 1346795; active means well fitted inhibition curve with a large enough effect in the signal ratio in the repeat runs, not every such curve was filed as active; the % refers to the signal ratio)
Summary of the method: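 After 6 hr plating at 37C in 2% stripped-serum medium, PR-UAS-bla HEK293T cells got compounds, then 1 nM R5020. Sixteen hours later, LiveBLAzer substrate was applied for 2 hr at room temperature and fluorescence was recorded.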

[7] = qHTS assay to identify small molecule agonists of the progesterone receptor (PR) signaling pathway - cell viability counter screen (AID 1346799; calls by dose curve; further: nearly all actives have a fitted effect of over 45% in size)
Summary of the method: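 Viability was scored by ATP luminescence (CellTiter-Glo, 30 min, room temperature) in the same wells used for the reporter readout, after 16 hr compound exposure of PR-UAS-bla HEK293T cells.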

[8] = qHTS assay to identify small molecule antagonists of the TGF-beta/Smad signaling pathway - cell viability counter screen (AID 1346824); further: nearly all actives have a fitted effect of over 50% in size
Summary of the method: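 SBE-bla HEK 293T cells were plated overnight at 37 C, then given compounds in DMSO plus TGF-beta1 (added as 0.25 ng/mL solution) for 5 hr. After the bla read, CellTiter-Glo was added to the same wells and luminescence read after 30 min at room temperature.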

[9] = qHTS assay to identify small molecule agonists of the TGF-beta/Smad signaling pathway - cell viability counter screen (AID 1346829); further: top concentration of the series differs between compounds; nearly all actives have a fitted effect of over 45% in size
Summary of the method: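 Here the cytotoxicity of library compounds is measured in SBE-bla HEK 293T cells treated for 5 hr, using CellTiter-Glo added to wells already read for the beta-lactamase reporter.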

[10] = qHTS assay to identify small molecule agonists of the TGF-beta/Smad signaling pathway (AID 1346859; active means well fitted activation curve with a large enough effect in the signal ratio in the repeat runs, not every such curve was filed as active; the % refers to the signal ratio; further: series mostly up to about 77 µM)
Summary of the method: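 Dual-wavelength fluorescence (460/530 nm emission) quantified beta-lactamase expression under the Smad binding element in HEK 293T cells following 5 hr compound treatment at 37 C.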

[11] = molecular target: Thyrotropin-releasing hormone receptor (Homo sapiens) (UniProt P34981); test: qHTS assay to identify small molecule antagonists of the thyrotropin-releasing hormone receptor (TRHR) signaling pathway (AID 1346877; active means well fitted inhibition curve with a large enough effect in the repeat runs, not every such curve was filed as active; further: series mostly up to about 51 µM)
Summary of the method: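 TRHR-expressing HEK293 cells were seeded, cultured 18 h at 37 °C, then loaded with calcium dye for 2 h. Compounds were pre-incubated 5 min at room temperature before 1 nM TRH (final) was added, and kinetic fluorescence was recorded for 3 min.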

[12] = molecular target: Thyrotropin-releasing hormone receptor (Homo sapiens) (UniProt P34981); test: qHTS assay to identify small molecule agonists of the thyrotropin-releasing hormone receptor (TRHR) signaling pathway (AID 1346891; calls by dose curve; further: series mostly up to about 58 µM)
Summary of the method: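 Kinetic fluorescence (3 min, 1 s intervals) reported intracellular calcium after compound transfer onto TRHR-Hek293 cells pre-loaded with dye for 2 h at 37 °C.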

[13] = Human pregnane X receptor (PXR) small molecule agonists, qHTS cell viability counter screen (AID 1346977); further: nearly all actives have a fitted effect of over 50% in size
Summary of the method: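 HepG2 cells stably carrying the PXR-Luc reporter are cultured with 5% charcoal-stripped FBS and treated with compounds for 24hr. CellTiter-Fluor is added at 23hr and fluorescence is read after 1hr.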

[14] = Caspase-3/7 induction in HepG2 cells by small molecules, qHTS assay (AID 1346978); further: nearly all actives have a fitted effect of over 15% in size
Summary of the method: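 Wild-type HepG2 cells (2,000/well) were settled 5 h at 37 C, 5% CO2, then exposed to compounds in DMSO for 17 h. Caspase-3/7 activity was read by luminescence 30 min after adding Caspase-Glo 3/7 reagent at room temperature.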

[15] = Caspase-3/7 induction in CHO-K1 cells by small molecules, qHTS cell viability counter screen (AID 1346979); further: nearly all actives have a fitted effect of over 35% in size
Summary of the method: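 Seeding: 1,500 CHO-K1 cells/well. Rest: 5hr, 37C. Treatment: compounds in DMSO, 16hr. Read: CellTiter-Fluor, 1hr, fluorescence.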

[16] = Caspase-3/7 induction in CHO-K1 cells by small molecules, qHTS assay (AID 1346980); further: nearly all actives have a fitted effect of over 15% in size
Summary of the method: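 Wild-type cells were seeded at 1,500 per well and settled 5 hr at 37 C, 5% CO2, then exposed to DMSO-dissolved compounds for 17 hr. Caspase-Glo 3/7 reagent was added, and luminescence was read after 30min at room temperature.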

[17] = Caspase-3/7 induction in HepG2 cells by small molecules, qHTS cell viability counter screen (AID 1346981); further: series mostly up to about 92 µM; nearly all actives have a fitted effect of over 30% in size
Summary of the method: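 Wild-type HepG2 cells (2,000/well) were allowed to settle for 5 hr at 37 C, 5% CO2, then dosed with compounds in DMSO by pin transfer. After 16 hr at 37 C, CellTiter-Fluor was added and fluorescence read 1 hr later.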

[18] = molecular target: Progesterone receptor (Homo sapiens) (UniProt P06401); test: qHTS assay to identify small molecule agonists of the progesterone receptor (PR) signaling pathway (AID 1346784; calls by dose curve; further: nearly all actives have a fitted effect of over 30% in size)
Summary of the method: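 The screen uses PR-UAS-bla HEK 293T cells in charcoal-stripped serum (2%). Compounds are applied for 16 hr at 37C after a 6 hr pre-incubation, and reporter activity is detected with a FRET beta-lactamase substrate after 2 hr at room temperature.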

[19] = qHTS assay to identify small molecule antagonists of the progesterone receptor (PR) signaling pathway - cell viability counter screen (AID 1346798); further: series mostly up to about 92 µM; nearly all actives have a fitted effect of over 50% in size
Summary of the method: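 Viability was determined by ATP-based luminescence (CellTiter-Glo) in PR-UAS-bla HEK293T cells cultured in 2% charcoal-stripped serum and incubated 16 hr with compounds under R5020 stimulation.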
On the % scale 0 is the no-effect control and ±100 the full control effect.

Estrogen receptor (Homo sapiens), sequence (P03372 whole entry, looked up): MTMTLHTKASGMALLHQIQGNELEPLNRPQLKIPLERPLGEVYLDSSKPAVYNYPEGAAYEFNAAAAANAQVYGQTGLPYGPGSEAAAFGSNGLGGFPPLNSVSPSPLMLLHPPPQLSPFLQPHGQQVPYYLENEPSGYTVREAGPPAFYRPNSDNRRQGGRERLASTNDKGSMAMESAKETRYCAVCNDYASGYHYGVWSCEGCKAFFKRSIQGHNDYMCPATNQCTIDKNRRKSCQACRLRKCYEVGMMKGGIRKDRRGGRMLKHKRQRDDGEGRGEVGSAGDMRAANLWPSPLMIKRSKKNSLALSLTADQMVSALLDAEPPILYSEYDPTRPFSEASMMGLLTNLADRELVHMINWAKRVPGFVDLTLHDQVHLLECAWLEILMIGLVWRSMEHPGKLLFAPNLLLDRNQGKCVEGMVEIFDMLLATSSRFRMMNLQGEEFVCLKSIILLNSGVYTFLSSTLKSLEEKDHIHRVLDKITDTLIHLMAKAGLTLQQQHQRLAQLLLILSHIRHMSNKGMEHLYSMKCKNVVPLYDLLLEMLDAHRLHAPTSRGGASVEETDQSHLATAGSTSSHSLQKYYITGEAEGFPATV
Thyrotropin-releasing hormone receptor (Homo sapiens), sequence (P34981 whole entry, looked up): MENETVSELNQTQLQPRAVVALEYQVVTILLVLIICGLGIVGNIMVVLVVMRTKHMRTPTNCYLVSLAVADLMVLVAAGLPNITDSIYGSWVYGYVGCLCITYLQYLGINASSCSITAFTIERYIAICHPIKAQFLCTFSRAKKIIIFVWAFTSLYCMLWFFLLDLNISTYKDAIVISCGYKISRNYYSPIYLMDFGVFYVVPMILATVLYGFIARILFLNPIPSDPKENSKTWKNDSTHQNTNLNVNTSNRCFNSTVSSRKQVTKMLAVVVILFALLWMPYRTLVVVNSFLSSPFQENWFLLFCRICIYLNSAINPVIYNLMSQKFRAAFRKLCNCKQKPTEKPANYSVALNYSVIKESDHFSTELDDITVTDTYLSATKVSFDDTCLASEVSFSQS
Thyrotropin receptor (Homo sapiens), sequence (P16473 whole entry, looked up): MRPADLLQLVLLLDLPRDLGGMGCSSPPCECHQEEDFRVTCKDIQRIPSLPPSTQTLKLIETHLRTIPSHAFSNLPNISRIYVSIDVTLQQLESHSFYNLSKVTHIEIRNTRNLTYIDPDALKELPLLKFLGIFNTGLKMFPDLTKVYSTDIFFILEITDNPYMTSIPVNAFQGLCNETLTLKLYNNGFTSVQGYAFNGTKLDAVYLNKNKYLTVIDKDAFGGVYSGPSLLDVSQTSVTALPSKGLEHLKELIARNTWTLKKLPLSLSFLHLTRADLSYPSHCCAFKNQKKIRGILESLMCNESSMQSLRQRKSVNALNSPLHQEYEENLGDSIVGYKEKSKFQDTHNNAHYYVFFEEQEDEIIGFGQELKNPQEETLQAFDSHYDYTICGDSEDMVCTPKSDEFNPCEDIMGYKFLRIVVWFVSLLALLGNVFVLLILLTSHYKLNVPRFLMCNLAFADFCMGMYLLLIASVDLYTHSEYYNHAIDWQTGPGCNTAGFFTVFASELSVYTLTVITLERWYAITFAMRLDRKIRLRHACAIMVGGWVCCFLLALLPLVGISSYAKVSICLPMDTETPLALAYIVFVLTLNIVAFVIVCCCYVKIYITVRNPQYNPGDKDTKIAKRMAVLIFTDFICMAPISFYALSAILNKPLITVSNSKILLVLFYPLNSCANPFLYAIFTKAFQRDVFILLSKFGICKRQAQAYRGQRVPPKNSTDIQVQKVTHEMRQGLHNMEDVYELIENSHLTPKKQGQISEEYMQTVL
Progesterone receptor (Homo sapiens), sequence (P06401 whole entry, looked up): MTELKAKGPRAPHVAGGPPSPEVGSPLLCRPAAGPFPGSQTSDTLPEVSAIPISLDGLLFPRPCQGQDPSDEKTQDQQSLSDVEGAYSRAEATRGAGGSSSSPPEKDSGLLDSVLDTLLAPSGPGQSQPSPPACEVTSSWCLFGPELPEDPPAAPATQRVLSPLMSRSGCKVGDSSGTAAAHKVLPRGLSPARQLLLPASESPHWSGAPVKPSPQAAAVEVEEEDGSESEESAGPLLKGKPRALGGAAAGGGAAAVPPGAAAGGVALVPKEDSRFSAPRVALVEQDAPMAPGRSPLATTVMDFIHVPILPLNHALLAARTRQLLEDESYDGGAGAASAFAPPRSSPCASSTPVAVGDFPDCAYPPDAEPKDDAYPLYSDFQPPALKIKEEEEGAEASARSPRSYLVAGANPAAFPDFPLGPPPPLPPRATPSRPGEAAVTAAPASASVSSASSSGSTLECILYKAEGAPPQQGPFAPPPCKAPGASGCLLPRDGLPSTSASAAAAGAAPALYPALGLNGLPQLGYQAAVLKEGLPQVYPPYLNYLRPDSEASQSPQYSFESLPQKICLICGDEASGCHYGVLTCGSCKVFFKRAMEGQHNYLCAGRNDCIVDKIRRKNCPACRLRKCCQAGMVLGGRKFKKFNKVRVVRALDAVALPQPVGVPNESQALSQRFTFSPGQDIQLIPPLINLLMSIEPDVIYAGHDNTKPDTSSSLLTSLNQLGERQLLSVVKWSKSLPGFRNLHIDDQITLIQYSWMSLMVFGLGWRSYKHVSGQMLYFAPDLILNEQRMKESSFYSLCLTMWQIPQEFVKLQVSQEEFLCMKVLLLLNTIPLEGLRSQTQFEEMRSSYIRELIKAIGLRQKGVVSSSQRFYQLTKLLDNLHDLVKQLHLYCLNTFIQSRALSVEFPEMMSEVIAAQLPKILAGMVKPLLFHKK

O=C(O)/C=C/c1ccccc1
inactive: outcome [1] | outcome [2] | outcome [3] | outcome [4] | Potency [5] | Potency [6] | Potency [7] | outcome [8] | outcome [9] | outcome [10] | outcome [11] | outcome [12] | Potency [13] | outcome [14] | Potency [15] | outcome [16] | Potency [17]

CCC(=O)c1ccc(O)cc1
inactive: outcome [1] | outcome [2] | Potency [5] | Potency [18] | Potency [6] | Potency [19] | Potency [7] | outcome [8] | outcome [9] | outcome [10] | outcome [11] | outcome [12] | Potency [13] | outcome [14] | Potency [15] | outcome [16]

CC1=CC[C@H](CC=O)C1(C)C
inactive: outcome [1] | outcome [2] | outcome [3] | outcome [4] | Potency [5] | Potency [6] | Potency [7] | outcome [8] | outcome [9] | outcome [10] | outcome [11] | outcome [12] | Potency [13] | outcome [14] | Potency [15] | outcome [16] | Potency [17]

CN=C(NC#N)NCCSCc1csc(N=C(N)N)n1
inactive: outcome [1] | outcome [2] | outcome [3] | outcome [4] | Potency [5] | Potency [18] | outcome [8] | outcome [9] | outcome [10] | Potency [13] | outcome [14] | Potency [15] | outcome [16] | Potency [17]

NC(=O)C1(N2CCCCC2)CCN(CCCC(=O)c2ccc(F)cc2)CC1
inactive: outcome [1] | outcome [2] | outcome [3] | outcome [4] | Potency [5] | Potency [6] | outcome [8] | outcome [9] | outcome [10] | Potency [13] | outcome [14] | Potency [15] | outcome [16] | Potency [17]

Nc1cc(Cl)cc(S(=O)(=O)O)c1O
inactive: outcome [1] | outcome [2] | outcome [3] | outcome [4] | Potency [5] | Potency [6] | Potency [7] | outcome [8] | outcome [9] | outcome [10] | outcome [11] | outcome [12] | Potency [13] | outcome [14] | Potency [15] | outcome [16]

Cc1nc(C)nc(N2C[C@@H](C)N(c3ccnc([C@@H](C)O)n3)[C@@H](C)C2)n1
inactive: outcome [1] | outcome [2] | outcome [3] | outcome [4] | Potency [5] | Potency [18] | Potency [19] | Potency [7] | outcome [8] | outcome [9] | outcome [10] | Potency [13] | outcome [14] | Potency [15] | outcome [16] | Potency [17]

CNC(=O)C(c1ccccc1)c1ccccc1
inactive: outcome [1] | outcome [2] | outcome [3] | outcome [4] | Potency [5] | Potency [18] | Potency [7] | outcome [9] | outcome [10] | Potency [13] | outcome [14] | Potency [15] | outcome [16] | Potency [17]

CC(C)(CO)[C@@H](O)C(=O)NCCCO
inactive: outcome [1] | outcome [2] | outcome [3] | outcome [4] | Potency [5] | Potency [18] | Potency [6] | outcome [8] | outcome [9] | outcome [10] | Potency [13] | outcome [14] | Potency [15] | outcome [16] | Potency [17]

CCCO
inactive: outcome [1] | outcome [2] | Potency [5] | Potency [18] | Potency [6] | Potency [19] | Potency [7] | outcome [8] | outcome [9] | outcome [10] | Potency [13] | outcome [14] | Potency [15] | outcome [16] | Potency [17]

Nc1ccc(/C=C/c2ccc(N)cc2S(=O)(=O)O)c(S(=O)(=O)O)c1
inactive: activity change, negative = cytotoxicity [1] 6.78% [at 0.349 µM] | activation [2] 0.0248% [at 0.349 µM] | activity change, negative = cytotoxicity [5] 0.0708% [at 0.349 µM] | activation [18] 0.0887% [at 0.349 µM] | activity change, negative = inhibition [6] 3.92% [at 0.348 µM] | activity change, negative = cytotoxicity [19] 0.087% [at 0.348 µM] | viability change, negative = cytotoxic [8] -0.698% [at 0.29 µM] | activity change, negative = cytotoxicity [9] 12.6% [at 0.29 µM] | activation [10] 1.21% [at 0.29 µM] | activity, negative = inhibition [11] -5.44% [at 0.194 µM] | activation [12] 0.0703% [at 0.218 µM] | activity change, negative = cytotoxicity [13] 11% [at 0.349 µM] | caspase activation [14] 0.454% [at 0.349 µM] | activity change, negative = cytotoxicity [15] 8.5% [at 0.349 µM] | caspase-3/7 activation [16] -0.823% [at 0.349 µM] | activity change, negative = cytotoxicity [17] 1.29% [at 0.349 µM]

Cc1ccc(C(=O)C(=O)O)cc1C
inactive: outcome [1] | outcome [2] | Potency [5] | Potency [18] | Potency [6] | Potency [19] | Potency [7] | outcome [8] | outcome [9] | outcome [10] | Potency [13] | outcome [14] | Potency [15] | outcome [16] | Potency [17]

O=[Si]=O
inactive: outcome [1] | outcome [2] | Potency [5] | Potency [18] | Potency [6] | Potency [7] | outcome [8] | outcome [9] | outcome [10] | outcome [11] | outcome [12] | Potency [13] | outcome [14] | Potency [15] | outcome [16] | Potency [17]

CC(C)COC(=O)CC(C(=O)OCC(C)C)S(=O)(=O)O (stereo not given)
inactive: outcome [1] | outcome [2] | Potency [5] | Potency [6] | Potency [19] | outcome [8] | outcome [9] | outcome [10] | Potency [13] | outcome [14] | Potency [15] | outcome [16] | Potency [17]

COc1cc2c(Nc3ccc(Br)cc3F)ncnc2cc1OCC1CCN(C)CC1
inactive: outcome [1] | outcome [2] | Potency [5] | Potency [18] | Potency [6] | Potency [19] | Potency [7] | outcome [8] | outcome [9] | outcome [10] | Potency [13] | outcome [14] | Potency [15] | outcome [16] | Potency [17]

COc1cc2c3cc1Oc1cc(ccc1O)C[C@@H]1c4c(cc(OC)c(O)c4Oc4ccc(cc4)C[C@@H]3N(C)CC2)CC[N+]1(C)C
inactive: outcome [1] | outcome [3] | outcome [4] | Potency [5] | Potency [18] | Potency [6] | Potency [19] | Potency [7] | outcome [8] | outcome [9] | outcome [10] | Potency [13] | outcome [14] | Potency [15] | outcome [16] | Potency [17]
